# From PMC12618258
# Assays:
# Test in all cases: cross-link between two proteins; cross-linking mass spectrometry
# [1] = target: Large ribosomal subunit protein eL24 (UniProt P83731)
# [2] = target: Large ribosomal subunit protein eL38 (UniProt P63173)
# [3] = target: Large ribosomal subunit protein eL6 (UniProt Q02878)
# [4] = target: Large ribosomal subunit protein eL30 (UniProt P62888)
# [5] = target: Large ribosomal subunit protein uL3 (UniProt P39023)
substance,measurement,setting,value
"Large ribosomal subunit protein eL22, P35268",listed as a hit,[1],yes
same,listed as a hit,[2],yes
"Small ribosomal subunit protein uS5, P15880",listed as a hit,[3],yes
"Small ribosomal subunit protein uS4, P46781",listed as a hit,[4],yes
"Large ribosomal subunit protein eL31, P62899",listed as a hit,[1],yes
"Large ribosomal subunit protein eL13, P26373",listed as a hit,[5],yes
